# Results: PubChem BioAssay (NCATS)
# A number with no mark means an inactive call. Inconclusive results are not listed. Calls of active or inactive are those of the source. Unless noted, calls come from the whole dose curve; as a rule, active = well fitted curve in either direction with a large enough effect (not every such curve was filed as active); inconclusive = small, poorly fitted or top-dose-only effect, or another doubt; inactive = flat fitted curve, though single readings scatter.
# What was measured:
# [1] = molecular target: Lysosomal acid glucosylceramidase (Homo sapiens) (UniProt P04062); experiment: Glucocerebrosidase-p2 (AID 348; in the data active = potency below about 10 µM; note: potency is the fitted concentration of half-maximal effect); details: purified GBA, blue fluorogenic substrate, 40 min
# In short: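 Compounds titrated from 0.6 nM upwards against 0.2 nM enzyme in pH 5.9 citric acid/KH2PO4, taurocholate, tween-20; blue fluorogenic substrate 80 uM, 40 min room temperature, stopped and read Ex 365/Em 440 for AC50.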
# [2] = AP1 Signaling Pathway (AID 357); details: ME-180 AP-1-bla reporter, EGF-induced, beta-lactamase ratio, 5 h; at 7.69 µM (top of the series) unless noted; note: % is set by controls: 0 for no effect and ±100 for the full control effect
# In short: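 AP-1-bla ME-180 cells with beta-lactamase reporter under AP-1 response element, stimulated with EC50 EGF; compounds titrated, 5 hours at 37 degrees Celsius. CCF4 read at 460/530 nm ratio; positive and negative modulators judged by AC50.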
# [3] = molecular target: Cytochrome P450 1A2 (Homo sapiens) (UniProt P05177); experiment: p450-cyp1a2 (AID 410; calls by dose curve; note: potency is the fitted concentration of half-maximal effect;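 for activity change, negative = inhibition: -100% = full effect of reference inhibitor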); details: recombinant CYP1A2, luciferin-ME demethylation, luminescence; series mostly up to 11.4 µM
# In short: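 20nM CYP1A2 with 100uM Luciferin-ME (at Km) in 100mM KPO4; compound preincubated 10 min, NADPH regeneration added, 60 min at room temperature. Luciferin quantified by luminescence after detection reagent; normalized to 57 uM furafylline.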
# [4] = NFAT Signaling Pathway (AID 444); details: Jurkat NFAT-bla M1, carbachol, beta-lactamase ratio, 5 h; at 7.69 µM (top of the series) unless noted;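 note: carbachol stimulus at about its EC50 of 1 µM final; % is set by controls: 0 for no effect and ±100 for the full control effect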
# In short: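 Read-out: CCF4 FRET ratio (460 nm/530 nm) after 1 h RT dye loading, used for %activity and AC50 from titration series. Cells: Jurkat NFAT-β-lactamase/M1 line, treated with compound plus 1 uM carbachol for 5 h, 37 °C.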
# [5] = Stat Signaling Pathway (AID 446); details: ME-180 SIE beta-lactamase reporter, IL-6 stimulated, 5 h; at 7.69 µM (top of the series) unless noted;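 note: ME-180 cervical cancer cells given 40 pM IL-6 alongside compound; SIE-controlled beta-lactamase reporter measured as 460/530 nm FRET emission ratio; % is set by controls: 0 for no effect and ±100 for the full control effect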
# In short: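 ME-180 cells carrying a SIE-driven beta-lactamase reporter are stimulated with 40 pM IL-6 for 5 h at 37C in the presence of compound. The 460/530 nm FRET substrate ratio is read after 2.5 h at RT. Data are normalised to 300 pM IL-6 and to 125 nM JAK inhibitor controls.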
# [6] = molecular target: Glucocorticoid receptor (Homo sapiens) (UniProt P04150); experiment: GR-EFC Redistribution (AID 451; calls by dose curve; note: potency is the fitted concentration of half-maximal effect); details: CHO-K1 GR-EFC translocation, beta-gal luminescence, 2 h
# In short: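 Translocation of GR-ED fusion to nuclear EA restores b-gal, read by luminescence after 1 h room-temperature detection. Engineered CHO-K1 biosensor cells, 1,000/well, exposed 2 h at 37 C to titrations up to 46 uM final.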
# [7] = molecular target: 3',5'-cyclic-AMP phosphodiesterase 4B (Homo sapiens) (UniProt Q07343); experiment: qHTS Assay for Inhibitors of PDE-IV (AID 607; active = well fitted activation curve with a large enough effect in the main read-out, with a control signal flat, not every such curve was filed as active; note: % of control where 0% means no effect); details: HEK293 ACTOne CNG channel cells, membrane potential fluorescence; series mostly up to 22.9 µM
# In short: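 HEK293 ACTOne cells with CNG channel (1000/well), endogenous PDE4; membrane potential dye, compounds up to 22.9 uM final. Fluorescence Ex 535/Em 590; RO 20-1724 (100 uM final) as reference.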
# [8] = molecular target: Cytochrome P450 2D6 (Homo sapiens) (UniProt P10635); experiment: qHTS Assay for Inhibitors and Substrates of Cytochrome P450 2D6 (AID 891; active = well fitted curve in the direction sought with a large enough effect; an effect the other way counts as inactive or inconclusive; note: nearly all actives have a fitted effect of over 60% in size; note: potency is the fitted concentration of half-maximal effect); details: recombinant CYP2D6, luciferin-ME EGE luminescence; series mostly up to 11.4 µM
# In short: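 Human CYP2D6 (5 nM) with 30 uM Luciferin-ME EGE (at Km) in 100 mM KPO4, compound preincubated 10 min, then NADPH regeneration system for 60 min at room temperature. Luciferin read by luminescence; normalized to 1.43 uM quinidine.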
# [9] = molecular target: Cytochrome P450 2C19 (Homo sapiens) (UniProt P33261); experiment: qHTS Assay for Inhibitors and Substrates of Cytochrome P450 2C19 (AID 899; active = well fitted curve in the direction sought with a large enough effect; an effect the other way counts as inactive or inconclusive; note: % is set by controls: 0 for no effect and ±100 for the full control effect; nearly all actives have a fitted effect of over 60% in size); details: recombinant CYP2C19, luciferin-H EGE luminescence; series mostly up to 11.4 µM
# In short: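 Reactions contain 5nM enzyme, 10uM Luciferin-H EGE (KM) and 50mM KPO4; compound preincubates 10 min at 37C, NADPH regeneration starts turnover for 60 min. Luminescence after detection reagent gives activity.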
# [10] = molecular target: Glucocorticoid receptor (Homo sapiens) (UniProt P04150); experiment: GR-GFP Redistribution (AID 450;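 active = compounds whose dose series gives a full or clear partial fitted curve of increased nuclear translocation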; note: potency is the fitted concentration of half-maximal effect); details: U2OS GR-GFP nuclear translocation, laser cytometry, 2 h
# [11] = molecular target: Mitogen-activated protein kinase 10 (Mus musculus) (UniProt Q61831); experiment: JNK3 AlphaScreen Assay (AID 530); details: JNK3 lysate, c-Jun phosphorylation; series mostly up to 57.1 µM;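 note: kinase came from lysate of stimulated human HepG2 cells; signal reports phosphorylation of biotinylated GST-cJun 1-79 at Ser73 with 10 µM ATP; % is set by controls: 0 for no effect and ±100 for the full control effect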
# In short: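 Compound titrations were preincubated 15 minutes at room temperature with substrate, antibody and pre-activated JNK3-containing HepG2 lysate. Reactions were started with 10 uM ATP and stopped with EDTA-containing bead buffer for AlphaScreen detection.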
# [12] = qHTS Assay for Identification of Small Molecule Agonists for Hypoxia Response Element Signaling Pathway (AID 914; active = well fitted activation curve with a large enough effect in the signal ratio, with a control signal flat, not every such curve was filed as active; the % refers to the signal ratio; note: % of control where 0% means no effect); details: ME-180 (cervical carcinoma) HRE-bla reporter, beta-lactamase ratio, CoCl2, 17 h; stronger effect = higher value
# In short: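 AC50 values come from titration-series %Activity, taken as the 460/530nm ratio of CCF4 fluorescence (excitation 405nm). CellSensor HRE-bla ME-180 cells were treated 17 hours at 37 C with compound plus an EC50 level of CoCl2.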
# [13] = molecular target: Luciferin 4-monooxygenase (Photinus pyralis) (UniProt P08659); experiment: Biochemical firefly luciferase enzyme assay for NPC (AID 624030; active = well fitted curve in the direction sought with a large enough effect; an effect the other way counts as inactive or inconclusive;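 note: purified P. pyralis luciferase at 10 nM with luciferin and ATP substrate; 0% = DMSO and -100% = full luciferase inhibition by PTC124 control; nearly all actives have a fitted effect of over 70% in size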); details: purified P. pyralis luciferase, luminescence, 5 min; series mostly up to 58.6 µM
# In short: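 Direct inhibition of firefly luciferase enzyme (10 nM final, 50 mM Tris Acetate) assessed by luminescence within 5 minutes. Percent activity scaled between DMSO and PTC124 positive control, with concentration-effect curves classified by fit quality and response.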
# Chain of 3',5'-cyclic-AMP phosphodiesterase 4B (Homo sapiens) (Q07343 whole entry, looked up): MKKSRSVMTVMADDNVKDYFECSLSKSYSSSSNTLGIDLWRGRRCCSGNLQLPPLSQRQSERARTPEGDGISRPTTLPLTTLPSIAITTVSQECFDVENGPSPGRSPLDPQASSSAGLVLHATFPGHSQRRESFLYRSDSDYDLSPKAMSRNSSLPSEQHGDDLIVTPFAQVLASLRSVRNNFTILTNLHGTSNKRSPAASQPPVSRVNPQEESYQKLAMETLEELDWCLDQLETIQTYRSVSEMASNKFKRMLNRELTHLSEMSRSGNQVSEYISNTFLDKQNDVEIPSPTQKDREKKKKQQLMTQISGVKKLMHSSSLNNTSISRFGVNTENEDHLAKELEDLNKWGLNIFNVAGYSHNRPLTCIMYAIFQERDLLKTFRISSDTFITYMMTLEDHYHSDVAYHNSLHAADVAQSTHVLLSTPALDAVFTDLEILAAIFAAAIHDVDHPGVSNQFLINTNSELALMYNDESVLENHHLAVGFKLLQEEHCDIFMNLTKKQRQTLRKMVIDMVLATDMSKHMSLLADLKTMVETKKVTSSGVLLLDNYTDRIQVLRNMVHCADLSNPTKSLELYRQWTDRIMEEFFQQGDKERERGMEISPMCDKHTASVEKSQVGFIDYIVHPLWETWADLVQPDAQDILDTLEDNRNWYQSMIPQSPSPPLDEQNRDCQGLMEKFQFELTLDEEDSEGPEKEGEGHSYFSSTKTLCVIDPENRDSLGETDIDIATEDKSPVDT
# Chain of Cytochrome P450 1A2 (Homo sapiens) (P05177 whole entry, looked up): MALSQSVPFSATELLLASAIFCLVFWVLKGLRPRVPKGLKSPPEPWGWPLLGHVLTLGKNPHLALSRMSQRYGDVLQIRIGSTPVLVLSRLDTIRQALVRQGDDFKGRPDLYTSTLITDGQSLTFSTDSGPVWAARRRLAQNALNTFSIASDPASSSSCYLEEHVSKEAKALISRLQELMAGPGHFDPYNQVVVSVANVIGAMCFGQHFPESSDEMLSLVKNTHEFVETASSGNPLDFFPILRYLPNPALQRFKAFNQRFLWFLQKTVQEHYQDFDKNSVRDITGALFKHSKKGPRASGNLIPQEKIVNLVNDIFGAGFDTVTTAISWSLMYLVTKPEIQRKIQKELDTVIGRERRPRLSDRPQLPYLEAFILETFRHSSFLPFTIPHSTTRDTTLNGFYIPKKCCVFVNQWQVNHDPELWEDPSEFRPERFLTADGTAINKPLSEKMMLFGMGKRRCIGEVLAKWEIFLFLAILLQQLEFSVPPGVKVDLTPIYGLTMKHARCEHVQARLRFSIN
# Chain of Cytochrome P450 2C19 (Homo sapiens) (P33261 whole entry, looked up): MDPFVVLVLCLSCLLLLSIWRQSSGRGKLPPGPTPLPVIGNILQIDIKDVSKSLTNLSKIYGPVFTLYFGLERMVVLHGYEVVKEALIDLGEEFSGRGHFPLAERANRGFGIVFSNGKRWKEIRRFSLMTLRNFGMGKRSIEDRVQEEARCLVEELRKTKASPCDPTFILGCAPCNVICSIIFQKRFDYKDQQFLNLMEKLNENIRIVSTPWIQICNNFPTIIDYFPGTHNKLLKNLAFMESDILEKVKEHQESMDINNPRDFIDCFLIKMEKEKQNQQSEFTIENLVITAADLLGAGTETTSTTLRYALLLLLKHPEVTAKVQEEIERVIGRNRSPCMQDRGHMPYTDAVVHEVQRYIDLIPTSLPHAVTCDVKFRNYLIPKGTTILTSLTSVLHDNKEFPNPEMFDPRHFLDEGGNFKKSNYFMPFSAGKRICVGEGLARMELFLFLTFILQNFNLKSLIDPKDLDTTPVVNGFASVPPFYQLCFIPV
# Chain of Glucocorticoid receptor (Homo sapiens) (P04150 whole entry, looked up, the tested form may be a part): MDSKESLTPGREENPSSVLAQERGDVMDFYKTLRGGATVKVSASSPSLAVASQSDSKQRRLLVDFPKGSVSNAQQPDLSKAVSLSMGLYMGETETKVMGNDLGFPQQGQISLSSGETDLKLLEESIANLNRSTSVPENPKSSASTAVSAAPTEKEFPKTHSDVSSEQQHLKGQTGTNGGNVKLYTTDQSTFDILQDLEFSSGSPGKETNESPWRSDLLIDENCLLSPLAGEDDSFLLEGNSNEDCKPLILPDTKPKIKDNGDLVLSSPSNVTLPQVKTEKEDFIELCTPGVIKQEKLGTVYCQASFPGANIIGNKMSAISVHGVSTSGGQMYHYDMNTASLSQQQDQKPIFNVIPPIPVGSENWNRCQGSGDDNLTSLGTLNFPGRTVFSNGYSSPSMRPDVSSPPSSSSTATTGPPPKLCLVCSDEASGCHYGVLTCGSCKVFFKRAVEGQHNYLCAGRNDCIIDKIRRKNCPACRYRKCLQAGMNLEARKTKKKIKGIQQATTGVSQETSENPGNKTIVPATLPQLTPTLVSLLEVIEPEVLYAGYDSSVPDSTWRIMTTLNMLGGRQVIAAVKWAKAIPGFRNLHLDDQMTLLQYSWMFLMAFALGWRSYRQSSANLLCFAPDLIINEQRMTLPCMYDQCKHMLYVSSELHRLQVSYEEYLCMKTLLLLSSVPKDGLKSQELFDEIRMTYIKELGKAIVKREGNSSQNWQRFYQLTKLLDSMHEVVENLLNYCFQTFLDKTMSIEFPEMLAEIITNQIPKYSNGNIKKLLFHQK
# Chain of Cytochrome P450 2D6 (Homo sapiens) (P10635 whole entry, looked up): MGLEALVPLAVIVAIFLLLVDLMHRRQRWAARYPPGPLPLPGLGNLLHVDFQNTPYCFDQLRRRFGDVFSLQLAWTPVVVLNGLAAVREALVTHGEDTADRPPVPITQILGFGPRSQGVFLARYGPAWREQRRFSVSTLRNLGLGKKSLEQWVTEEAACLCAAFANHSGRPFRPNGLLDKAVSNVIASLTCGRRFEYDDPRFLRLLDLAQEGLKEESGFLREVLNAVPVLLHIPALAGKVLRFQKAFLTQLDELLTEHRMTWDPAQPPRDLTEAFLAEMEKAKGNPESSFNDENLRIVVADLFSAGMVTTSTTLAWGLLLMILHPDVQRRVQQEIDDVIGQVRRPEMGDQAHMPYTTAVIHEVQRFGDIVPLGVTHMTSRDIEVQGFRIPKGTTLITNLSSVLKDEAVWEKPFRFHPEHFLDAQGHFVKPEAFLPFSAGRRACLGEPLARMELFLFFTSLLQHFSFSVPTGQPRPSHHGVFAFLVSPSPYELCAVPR
# Chain of Lysosomal acid glucosylceramidase (Homo sapiens) (P04062 whole entry, looked up): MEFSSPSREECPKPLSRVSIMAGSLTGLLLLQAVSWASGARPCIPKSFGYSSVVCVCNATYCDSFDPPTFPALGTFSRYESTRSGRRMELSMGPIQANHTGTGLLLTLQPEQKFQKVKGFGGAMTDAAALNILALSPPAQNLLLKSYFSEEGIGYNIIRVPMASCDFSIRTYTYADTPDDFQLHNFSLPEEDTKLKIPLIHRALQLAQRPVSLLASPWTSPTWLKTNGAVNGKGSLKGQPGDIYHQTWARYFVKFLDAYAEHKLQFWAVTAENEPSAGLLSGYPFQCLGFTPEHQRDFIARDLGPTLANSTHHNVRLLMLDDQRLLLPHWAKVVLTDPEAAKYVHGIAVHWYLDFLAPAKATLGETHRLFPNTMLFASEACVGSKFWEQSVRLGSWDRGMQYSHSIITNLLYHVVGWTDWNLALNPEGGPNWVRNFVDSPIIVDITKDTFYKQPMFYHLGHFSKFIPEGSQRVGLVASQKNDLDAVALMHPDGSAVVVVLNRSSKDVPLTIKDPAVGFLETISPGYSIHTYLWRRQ
# Chain of Luciferin 4-monooxygenase (Photinus pyralis) (P08659 whole entry, looked up): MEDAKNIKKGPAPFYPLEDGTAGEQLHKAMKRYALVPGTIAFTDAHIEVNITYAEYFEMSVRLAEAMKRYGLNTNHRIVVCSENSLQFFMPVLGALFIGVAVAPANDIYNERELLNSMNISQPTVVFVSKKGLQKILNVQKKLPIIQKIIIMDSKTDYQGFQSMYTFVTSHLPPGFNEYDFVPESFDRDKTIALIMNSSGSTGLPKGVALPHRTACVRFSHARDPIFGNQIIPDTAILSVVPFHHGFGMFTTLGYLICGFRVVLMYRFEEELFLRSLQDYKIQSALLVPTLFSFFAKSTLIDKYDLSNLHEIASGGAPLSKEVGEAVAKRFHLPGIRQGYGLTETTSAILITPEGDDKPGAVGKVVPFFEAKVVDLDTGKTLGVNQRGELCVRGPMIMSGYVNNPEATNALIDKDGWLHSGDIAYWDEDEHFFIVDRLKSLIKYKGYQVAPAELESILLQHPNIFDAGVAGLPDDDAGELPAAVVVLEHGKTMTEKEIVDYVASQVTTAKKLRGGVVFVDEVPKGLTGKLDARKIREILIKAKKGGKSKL
SMILES,Potency [1],"activity change, negative = inhibition [2]",Potency [3],"activity change, negative = inhibition [4]","activity, negative = inhibition [5]",Potency [6],outcome [7],Potency [8],Potency [9],"activity change, negative = inhibition [3]",Potency [10],"activity change, negative = inhibition [11]",activation [12],outcome [13]
O=C(O)c1cc(N=Nc2ccc([As](=O)(O)O)cc2)ccc1O,> 11.4 µM,6.37%,inactive,6.3%,-0.258%,> 9.22 µM,inactive,inactive,inactive,–,–,–,–,–
C[C@H](CC(C#N)(c1ccccc1)c1ccccc1)N1CCCCC1,> 11.4 µM,17%,–,–,2.01%,> 9.22 µM,inactive,2.51 µM (active),–,7.1% [at 2.29 µM],> 46 µM,1.28% [at 11.4 µM],4.33%,–
Nc1nc(N)c(N=Nc2ccc([As](=O)(O)O)cc2)c(=O)[nH]1,> 11.4 µM,6.48%,–,5.43%,0.893%,> 9.22 µM,inactive,–,–,-14.9% [at 2.29 µM],–,5.04% [at 11.4 µM],–,–
COc1cc2ccccc2c2cc([N+](=O)[O-])oc12,> 11.4 µM,3.54%,0.126 µM (active),–,16.1%,> 9.22 µM,inactive,–,–,–,> 46 µM,16.5% [at 11.4 µM],–,–
O=C(CCN1CC2CCC(CC2)C1)c1cccs1,> 11.4 µM,17.2%,5.01 µM (active),–,1.61%,> 9.22 µM,inactive,2 µM (active),–,–,> 46 µM,0.402% [at 11.4 µM],–,–
O=[As](O)(O)c1ccc(N=Nc2ccc(O)cc2)cc1,> 11.4 µM,3.33%,inactive,9.82%,3.63%,> 9.22 µM,inactive,–,–,–,–,-2.48% [at 11.4 µM],5.33%,–
C[C@H](c1ccccc1)N1CCN([C@@H](C)c2ccccc2)CC1,> 11.4 µM,-6.57%,–,–,-0.496%,> 9.22 µM,inactive,0.0631 µM (active),–,-16% [at 2.29 µM],> 46 µM,1.95% [at 11.4 µM],–,–
O=c1[nH]cnc2[nH]cc(CN3CCCCC3)c12,> 11.4 µM,2.74%,inactive,3.17%,0.346%,–,inactive,–,–,–,–,0.447% [at 11.4 µM],–,inactive
O=[As](O)(O)c1ccc2nc3cc([As](=O)(O)O)ccc3nc2c1,> 11.4 µM,0.372%,inactive,–,-4.42%,> 9.22 µM,inactive,–,inactive,–,> 46 µM,-2.18% [at 11.4 µM],–,–
O=C(O)C[O][Sb][O]CC(=O)O,> 11.4 µM,4.83%,–,6.08%,7.88%,> 9.22 µM,inactive,–,inactive,-7.8% [at 2.29 µM],> 46 µM,–,–,–
NS(=O)(=O)C[C-]1C=C[CH]([Sb-]([Cl])([Cl])([Cl])([Cl])[Cl])C=C1.c1ccncc1 (stereo unspecified),> 11.4 µM,2.96%,inactive,2.26%,19.7%,–,inactive,–,–,–,–,4.62% [at 11.4 µM],–,–
N[C@@H](Cc1c[nH]c2cc([N+](=O)[O-])ccc12)C(=O)O,> 11.4 µM,-8.44%,–,5.87%,10.4%,> 9.22 µM,inactive,–,–,–,> 46 µM,4.66% [at 11.4 µM],–,–
c1ccc2c(c1)Sc1ccccc1N2C[C@H]1CN2CCC1CC2,> 11.4 µM,24.9%,inactive,–,9.78%,> 9.22 µM,–,0.398 µM (active),–,–,> 46 µM,3.89% [at 11.4 µM],–,inactive
COc1ccc(C(=O)O[C@H]2CC[C@@]3(C)[C@H]4CC[C@H]5[C@]3(C[C@]3(O)[C@H]6CN7C[C@H](C)CC[C@H]7[C@](C)(O)[C@]6(O)[C@H](O)C[C@]53O)O[C@]24O)cc1OC,> 11.4 µM,1.14%,–,-1.26%,-2.58%,> 9.22 µM,inactive,–,inactive,–,> 46 µM,-0.646% [at 11.4 µM],–,–
